The term inhibition denotes the drop in the measured response relative to a control, in per cent.

Seven compounds from ChEMBL document CHEMBL1961873, “Compounds: GSK PKIS; Assays: Nanosyn kinase panel” (2012) can be followed below.

Test [1] has as its target T1, Tyrosine-protein kinase ITK/TSK (Homo sapiens) (UniProt Q08881).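 Note: values are mean percent inhibition of ITK from the GSK PKIS screen.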
T1 sequence (whole entry): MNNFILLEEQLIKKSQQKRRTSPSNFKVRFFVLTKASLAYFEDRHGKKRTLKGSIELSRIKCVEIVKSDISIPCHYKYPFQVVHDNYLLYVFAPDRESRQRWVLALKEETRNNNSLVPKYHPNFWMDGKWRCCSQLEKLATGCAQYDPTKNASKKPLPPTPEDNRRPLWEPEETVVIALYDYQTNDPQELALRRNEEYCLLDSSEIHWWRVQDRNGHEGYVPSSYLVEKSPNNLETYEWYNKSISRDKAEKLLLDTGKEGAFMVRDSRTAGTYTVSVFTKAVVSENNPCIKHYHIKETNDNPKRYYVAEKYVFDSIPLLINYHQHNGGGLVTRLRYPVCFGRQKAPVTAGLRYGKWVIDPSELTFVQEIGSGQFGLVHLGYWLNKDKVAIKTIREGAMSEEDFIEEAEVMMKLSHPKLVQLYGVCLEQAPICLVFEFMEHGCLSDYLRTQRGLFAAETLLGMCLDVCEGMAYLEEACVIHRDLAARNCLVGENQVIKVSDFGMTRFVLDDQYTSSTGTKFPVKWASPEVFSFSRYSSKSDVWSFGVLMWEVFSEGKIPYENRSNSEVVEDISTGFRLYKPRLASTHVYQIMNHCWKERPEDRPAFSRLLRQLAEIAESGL
As to conditions: at 1 µM.

The target in test [2] is Tyrosine-protein kinase JAK1 (Homo sapiens) (UniProt P23458). As to conditions: at 0.1 µM.
Test [3] has the same target. The settings on record: at 1 µM.
The target in test [4] is Tyrosine-protein kinase JAK2 (Homo sapiens) (UniProt O60674). As to conditions: at 0.1 µM.
Sequence of Tyrosine-protein kinase JAK2 (Homo sapiens) (O60674 whole entry): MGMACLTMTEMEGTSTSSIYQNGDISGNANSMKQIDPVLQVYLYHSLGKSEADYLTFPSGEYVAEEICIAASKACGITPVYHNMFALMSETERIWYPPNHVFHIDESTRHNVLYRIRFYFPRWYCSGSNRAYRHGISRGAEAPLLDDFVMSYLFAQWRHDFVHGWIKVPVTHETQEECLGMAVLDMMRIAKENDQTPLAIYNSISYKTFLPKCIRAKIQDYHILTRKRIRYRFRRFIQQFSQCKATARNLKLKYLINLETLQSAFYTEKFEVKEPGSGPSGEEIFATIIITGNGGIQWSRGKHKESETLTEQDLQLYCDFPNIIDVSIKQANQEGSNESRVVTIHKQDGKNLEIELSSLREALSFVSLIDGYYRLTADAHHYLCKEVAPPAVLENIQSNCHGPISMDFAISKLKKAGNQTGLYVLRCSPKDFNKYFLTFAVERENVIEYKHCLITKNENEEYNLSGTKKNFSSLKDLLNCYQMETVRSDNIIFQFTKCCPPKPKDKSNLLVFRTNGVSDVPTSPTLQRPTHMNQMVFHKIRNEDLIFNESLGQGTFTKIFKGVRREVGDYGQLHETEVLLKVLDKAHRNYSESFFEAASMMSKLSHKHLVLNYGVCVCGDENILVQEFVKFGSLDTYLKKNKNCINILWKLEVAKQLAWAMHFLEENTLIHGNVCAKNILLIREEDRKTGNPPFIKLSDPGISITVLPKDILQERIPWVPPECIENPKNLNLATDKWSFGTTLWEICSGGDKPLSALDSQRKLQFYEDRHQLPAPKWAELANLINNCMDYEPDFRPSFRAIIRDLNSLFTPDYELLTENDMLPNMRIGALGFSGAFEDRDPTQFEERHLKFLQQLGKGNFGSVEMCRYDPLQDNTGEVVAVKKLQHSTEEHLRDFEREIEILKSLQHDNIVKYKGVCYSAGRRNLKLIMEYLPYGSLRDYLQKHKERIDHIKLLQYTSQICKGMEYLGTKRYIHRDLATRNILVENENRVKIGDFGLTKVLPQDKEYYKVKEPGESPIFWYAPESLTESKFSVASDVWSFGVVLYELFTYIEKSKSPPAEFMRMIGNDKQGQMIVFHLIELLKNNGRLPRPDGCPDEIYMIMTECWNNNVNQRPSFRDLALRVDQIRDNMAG
Test [5] shares this target. The settings on record: at 1 µM.
For test [6], the target named is T2, Tyrosine-protein kinase JAK3 (Homo sapiens) (UniProt P52333).
T2 sequence (whole entry): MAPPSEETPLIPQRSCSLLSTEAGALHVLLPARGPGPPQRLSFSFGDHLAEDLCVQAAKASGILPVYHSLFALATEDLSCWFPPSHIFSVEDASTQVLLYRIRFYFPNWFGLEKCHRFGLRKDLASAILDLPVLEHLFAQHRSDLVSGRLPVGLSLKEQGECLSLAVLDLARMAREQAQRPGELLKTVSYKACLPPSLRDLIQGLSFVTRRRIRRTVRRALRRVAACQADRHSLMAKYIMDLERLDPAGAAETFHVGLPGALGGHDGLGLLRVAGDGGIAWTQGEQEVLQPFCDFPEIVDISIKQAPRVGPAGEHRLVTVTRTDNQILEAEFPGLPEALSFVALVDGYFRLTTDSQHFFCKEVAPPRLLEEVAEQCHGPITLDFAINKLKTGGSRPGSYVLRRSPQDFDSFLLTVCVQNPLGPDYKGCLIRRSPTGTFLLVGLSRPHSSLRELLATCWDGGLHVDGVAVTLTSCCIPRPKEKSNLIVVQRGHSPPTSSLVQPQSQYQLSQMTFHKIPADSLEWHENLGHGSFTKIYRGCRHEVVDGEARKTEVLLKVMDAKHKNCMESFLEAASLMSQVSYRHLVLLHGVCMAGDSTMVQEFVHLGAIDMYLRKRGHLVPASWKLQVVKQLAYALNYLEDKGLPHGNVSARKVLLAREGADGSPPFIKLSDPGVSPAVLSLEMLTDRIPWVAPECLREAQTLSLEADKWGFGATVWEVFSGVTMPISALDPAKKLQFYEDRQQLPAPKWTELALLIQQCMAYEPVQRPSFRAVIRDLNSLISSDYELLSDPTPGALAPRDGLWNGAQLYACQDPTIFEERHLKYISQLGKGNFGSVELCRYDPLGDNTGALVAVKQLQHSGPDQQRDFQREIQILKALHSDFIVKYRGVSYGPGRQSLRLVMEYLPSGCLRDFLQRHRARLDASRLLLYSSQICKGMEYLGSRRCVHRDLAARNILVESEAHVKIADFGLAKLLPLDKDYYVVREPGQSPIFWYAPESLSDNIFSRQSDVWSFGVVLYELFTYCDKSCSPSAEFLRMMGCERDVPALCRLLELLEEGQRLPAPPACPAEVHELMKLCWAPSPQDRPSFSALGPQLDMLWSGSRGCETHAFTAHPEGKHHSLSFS
The settings on record: at 0.1 µM.

The target of test [7] is T2, Tyrosine-protein kinase JAK3 (Homo sapiens). The settings on record: at 1 µM.
Test [8] deals with Vascular endothelial growth factor receptor 2 (Homo sapiens) (UniProt P35968). As to conditions: at 0.1 µM.
Sequence of Vascular endothelial growth factor receptor 2 (Homo sapiens) (P35968 whole entry): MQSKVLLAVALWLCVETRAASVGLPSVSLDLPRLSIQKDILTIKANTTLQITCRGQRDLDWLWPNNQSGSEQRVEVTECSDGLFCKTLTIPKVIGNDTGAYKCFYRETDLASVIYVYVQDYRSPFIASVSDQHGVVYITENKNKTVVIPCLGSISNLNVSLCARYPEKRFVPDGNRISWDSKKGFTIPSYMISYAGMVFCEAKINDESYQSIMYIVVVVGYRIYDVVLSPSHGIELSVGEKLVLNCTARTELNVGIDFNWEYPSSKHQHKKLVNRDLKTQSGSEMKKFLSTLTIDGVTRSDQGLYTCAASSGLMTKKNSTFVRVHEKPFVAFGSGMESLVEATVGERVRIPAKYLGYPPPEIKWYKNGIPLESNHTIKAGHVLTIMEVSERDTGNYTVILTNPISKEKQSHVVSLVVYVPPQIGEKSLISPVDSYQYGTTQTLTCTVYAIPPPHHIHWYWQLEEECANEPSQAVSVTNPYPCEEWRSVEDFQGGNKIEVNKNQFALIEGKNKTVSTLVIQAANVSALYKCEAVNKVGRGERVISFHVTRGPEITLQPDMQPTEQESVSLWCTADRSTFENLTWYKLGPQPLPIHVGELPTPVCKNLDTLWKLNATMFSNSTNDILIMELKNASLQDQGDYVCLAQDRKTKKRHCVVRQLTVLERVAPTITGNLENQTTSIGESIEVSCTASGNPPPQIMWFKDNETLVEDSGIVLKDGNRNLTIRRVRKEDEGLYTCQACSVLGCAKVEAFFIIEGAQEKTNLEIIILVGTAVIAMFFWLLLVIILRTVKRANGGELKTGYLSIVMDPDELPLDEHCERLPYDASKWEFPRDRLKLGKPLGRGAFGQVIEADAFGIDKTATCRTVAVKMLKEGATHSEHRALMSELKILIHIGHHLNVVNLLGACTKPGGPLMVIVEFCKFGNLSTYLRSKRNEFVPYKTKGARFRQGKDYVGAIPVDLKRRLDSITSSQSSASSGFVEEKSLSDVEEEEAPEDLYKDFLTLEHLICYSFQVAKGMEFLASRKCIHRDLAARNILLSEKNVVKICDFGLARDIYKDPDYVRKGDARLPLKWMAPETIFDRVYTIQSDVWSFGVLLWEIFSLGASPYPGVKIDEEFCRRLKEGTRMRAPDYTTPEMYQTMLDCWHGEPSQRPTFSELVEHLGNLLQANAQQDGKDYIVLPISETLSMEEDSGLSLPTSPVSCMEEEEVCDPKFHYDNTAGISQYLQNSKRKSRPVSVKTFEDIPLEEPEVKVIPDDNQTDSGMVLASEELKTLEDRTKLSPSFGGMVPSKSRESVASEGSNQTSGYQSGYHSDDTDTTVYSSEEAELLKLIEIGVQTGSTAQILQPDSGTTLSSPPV
Test [9] has the same target. The settings on record: at 1 µM.
For test [10], the target named is Mast/stem cell growth factor receptor Kit (Homo sapiens) (UniProt P10721). As to conditions: at 0.1 µM.
Sequence of Mast/stem cell growth factor receptor Kit (Homo sapiens) (P10721 whole entry): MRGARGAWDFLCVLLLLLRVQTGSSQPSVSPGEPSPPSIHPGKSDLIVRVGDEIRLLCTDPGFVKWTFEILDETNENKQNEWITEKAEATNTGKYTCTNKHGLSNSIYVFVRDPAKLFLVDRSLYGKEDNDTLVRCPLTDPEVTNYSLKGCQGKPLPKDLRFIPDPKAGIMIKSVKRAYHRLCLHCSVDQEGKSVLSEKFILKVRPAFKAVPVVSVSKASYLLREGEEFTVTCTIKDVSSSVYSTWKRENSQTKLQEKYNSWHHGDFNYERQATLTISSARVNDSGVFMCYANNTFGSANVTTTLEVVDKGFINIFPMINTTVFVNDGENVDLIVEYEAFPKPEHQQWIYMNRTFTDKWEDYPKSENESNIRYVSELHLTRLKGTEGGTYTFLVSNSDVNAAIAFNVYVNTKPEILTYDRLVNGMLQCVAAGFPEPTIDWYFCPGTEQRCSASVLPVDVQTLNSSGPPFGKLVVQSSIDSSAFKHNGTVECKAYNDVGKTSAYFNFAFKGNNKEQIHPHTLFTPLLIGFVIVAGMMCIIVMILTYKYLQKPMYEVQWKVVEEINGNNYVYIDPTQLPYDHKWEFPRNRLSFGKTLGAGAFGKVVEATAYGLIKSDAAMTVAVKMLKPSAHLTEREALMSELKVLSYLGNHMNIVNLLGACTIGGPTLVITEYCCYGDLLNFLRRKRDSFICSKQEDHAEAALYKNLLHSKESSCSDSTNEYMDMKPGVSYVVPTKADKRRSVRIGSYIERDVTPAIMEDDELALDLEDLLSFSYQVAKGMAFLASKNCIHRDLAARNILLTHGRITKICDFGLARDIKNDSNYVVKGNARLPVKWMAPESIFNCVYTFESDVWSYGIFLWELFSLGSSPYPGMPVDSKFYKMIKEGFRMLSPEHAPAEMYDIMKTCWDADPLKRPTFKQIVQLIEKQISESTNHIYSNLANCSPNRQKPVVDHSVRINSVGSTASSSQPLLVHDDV
Test [11] has the same target. The settings on record: at 1 µM.
Test [12] has as its system Mast/stem cell growth factor receptor Kit (Homo sapiens), P10721 [D816V]. The settings on record: at 0.1 µM.
Test [13] shares this test system. As to conditions: at 1 µM.
For test [14], the system named is Mast/stem cell growth factor receptor Kit (Homo sapiens), P10721 [T670I]. The settings on record: at 0.1 µM.
Sequence of Mast/stem cell growth factor receptor Kit (Homo sapiens), P10721 [T670I] (P10721 whole entry T670I): as the sequence (P10721 whole entry) above, with T670I counted along it
For test [15] the test system is unchanged. As to conditions: at 1 µM.
For test [16], the system named is Mast/stem cell growth factor receptor Kit (Homo sapiens), P10721 [V560G]. The settings on record: at 0.1 µM.
Sequence of Mast/stem cell growth factor receptor Kit (Homo sapiens), P10721 [V560G] (P10721 whole entry V560G): as the sequence (P10721 whole entry) above, with V560G counted along it
The test system is the same in test [17]. As to conditions: at 1 µM.
For test [18], the target named is Tyrosine-protein kinase Lck (Homo sapiens) (UniProt P06239). The settings on record: at 0.1 µM.
Sequence of Tyrosine-protein kinase Lck (Homo sapiens) (P06239 2-509 limits assumed): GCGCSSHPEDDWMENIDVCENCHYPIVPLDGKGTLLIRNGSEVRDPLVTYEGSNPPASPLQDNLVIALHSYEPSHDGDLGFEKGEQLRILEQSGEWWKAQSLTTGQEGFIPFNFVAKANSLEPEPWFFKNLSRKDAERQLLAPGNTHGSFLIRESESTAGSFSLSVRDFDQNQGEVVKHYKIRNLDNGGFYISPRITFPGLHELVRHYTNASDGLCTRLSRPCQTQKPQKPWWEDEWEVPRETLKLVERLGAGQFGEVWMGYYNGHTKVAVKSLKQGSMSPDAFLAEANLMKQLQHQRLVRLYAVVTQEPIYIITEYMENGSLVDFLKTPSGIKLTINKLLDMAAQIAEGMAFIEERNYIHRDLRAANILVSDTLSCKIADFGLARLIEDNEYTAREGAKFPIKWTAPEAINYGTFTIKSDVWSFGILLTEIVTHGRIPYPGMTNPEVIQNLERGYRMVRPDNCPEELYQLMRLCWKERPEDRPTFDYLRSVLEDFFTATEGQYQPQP
For test [19] the target is unchanged. The settings on record: at 1 µM.
Test [20] addresses Leukocyte tyrosine kinase receptor (Homo sapiens) (UniProt P29376). The settings on record: at 0.1 µM.

Sequence of Mast/stem cell growth factor receptor Kit (Homo sapiens), P10721 [D816V] (P10721 whole entry D816V): as the sequence (P10721 whole entry) above, with D816V counted along it
Sequence of Leukocyte tyrosine kinase receptor (Homo sapiens) (P29376 whole entry): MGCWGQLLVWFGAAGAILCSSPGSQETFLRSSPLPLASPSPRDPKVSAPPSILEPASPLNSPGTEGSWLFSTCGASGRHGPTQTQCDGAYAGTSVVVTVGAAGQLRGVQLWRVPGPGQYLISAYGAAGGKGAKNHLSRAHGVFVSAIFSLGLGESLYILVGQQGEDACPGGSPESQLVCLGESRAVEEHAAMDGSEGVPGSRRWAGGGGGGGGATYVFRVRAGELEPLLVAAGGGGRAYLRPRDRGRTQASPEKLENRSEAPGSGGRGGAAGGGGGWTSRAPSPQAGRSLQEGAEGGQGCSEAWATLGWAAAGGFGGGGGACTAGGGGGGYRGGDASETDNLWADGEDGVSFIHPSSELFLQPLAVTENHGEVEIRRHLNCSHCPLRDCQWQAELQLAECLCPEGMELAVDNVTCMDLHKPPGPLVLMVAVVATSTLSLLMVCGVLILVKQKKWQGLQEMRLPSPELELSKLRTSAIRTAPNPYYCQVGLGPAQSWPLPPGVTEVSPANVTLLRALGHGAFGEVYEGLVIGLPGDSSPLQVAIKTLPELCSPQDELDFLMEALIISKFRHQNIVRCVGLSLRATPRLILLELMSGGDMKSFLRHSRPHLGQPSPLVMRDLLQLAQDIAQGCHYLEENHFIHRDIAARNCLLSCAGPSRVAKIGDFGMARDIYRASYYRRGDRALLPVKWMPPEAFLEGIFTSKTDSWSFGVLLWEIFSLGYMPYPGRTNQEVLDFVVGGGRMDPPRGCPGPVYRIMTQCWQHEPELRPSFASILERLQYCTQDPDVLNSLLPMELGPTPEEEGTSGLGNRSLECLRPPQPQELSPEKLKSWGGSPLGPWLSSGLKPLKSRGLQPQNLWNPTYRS

In the case of `Fc1ccc(-c2c(-c3ccncc3)nc3n2CCS3)cc1`, the inhibition in [1] is -2.17%; in [2], 1.7%; in test [3] it was 10.2%; in test [4], 0.77%; in test [5] it was 4.51%; in [6] it was -3.51%. Moreover, the inhibition in [7] is 2.02%; in test [8], 5.2%; in test [9], 9.29%; in test [10] it was 3.82%; in test [11] it was 9.55%; in test [12] it was 0.48%. Also, the inhibition is 4.72% in test [13]; 2.05% in test [14]; 3.53% in test [15]; -2.29% in [16]; -3.6% in test [17]; -3.58% in test [18]. The inhibition is -1.31% in [19] and 3.49% in [20].

As to `NS(=O)(=O)c1ccc(Nc2cc(-c3ccc(O)c(F)c3)n[nH]2)cc1`, the inhibition was 12.4% in test [1]; -7.43% in test [2]; 6.94% in test [3]; -0.13% in test [4]; -0.37% in [5]; 0.11% in test [6]. Also, the inhibition in test [7] was 8.25%; in test [8], 4.49%; in [9] it was 35.3%; in test [10], 20.9%; in [11], 86.4%; in test [12], -3.97%. In addition, the inhibition in test [13] is -1.47%; in test [14], -0.5%; in [15], 20.2%; in test [16], 8.78%; in test [17], 55.9%; in test [18] it was -0.68%. For the same compound, the inhibition in [19] was 7.91%; in test [20] it was -0.58%.

Regarding `C/C(Nc1ccc(S(N)(=O)=O)cc1)=C1/C(=O)Nc2ccccc21`, the inhibition in test [1] was 4.72%; in test [2], -6.57%; in test [3], -1.09%; in [4], -0.57%; in test [5], 0.27%; in test [6] it was -0.45%. Besides, the inhibition in [7] is 6.44%; in test [8], 9.11%; in test [9] it was 44.5%; in [10], 38.4%; in test [11] it was 90.9%; in [12], -0.26%. Besides, the inhibition in test [13] was -1.16%; in [14], 21%; in [15], 82.5%; in test [16] it was 3.94%; in [17] it was 22.4%; in test [18] it was -1.24%. The inhibition in test [19] stood at 4.22%; in test [20] it was 1.12%.

Regarding `Fc1ccc(-c2ncn(C3CCNCC3)c2-c2ccnc(Oc3ccc4c(c3)OCO4)n2)cc1`, the inhibition in test [1] is 3.21%; in test [2], 3.3%; in test [3], 4.29%; in test [4], 0.42%; in test [5], 1.47%; in [6], -2.3%. For the same compound, the inhibition in test [7] is -2.01%; in test [8], 9.3%; in test [9], 12.5%; in test [10] it was 7.99%; in test [11] it was 9.68%; in test [12], 4.71%. The inhibition in [13] is 5.2%; in test [14] it was 3.24%; in test [15], 3.64%; in test [16] it was -1.09%; in test [17] it was -0.53%; in test [18], 3.98%. In addition, the inhibition in test [19] worked out at 8.64%; in [20] it was 3.89%.

Regarding `COc1cccc(/C=N/Nc2ncnc3c2cnn3-c2cccc(OC)c2)c1`, the inhibition is 0.34% in test [1]; 1.61% in test [2]; 4.23% in [3]; 3.55% in [4]; 5.22% in test [5]; -1.99% in test [6]. The inhibition in [7] is -2.7%; in [8], 5.88%; in test [9] it was 11.2%; in test [10], 6.67%; in test [11], 6.76%; in test [12], 2.28%. The inhibition in [13] turned out to be 4.96%; in [14], 1.91%; in test [15], 4.1%; in test [16] it was 3.55%; in [17], 0.61%; in [18] it was 2.18%. Moreover, the results for the inhibition in test [19] and in test [20] were 8.97% and 5%, respectively.

As to `CN(C)c1ccc2c(c1)/C(=C/Nc1ccc(S(N)(=O)=O)cc1)C(=O)N2`, the inhibition in test [1] is 3.68%; in test [2], 0.51%; in [3], 14.2%; in test [4] it was 0.74%; in [5] it was 2.09%; in test [6], -0.16%. Besides, the inhibition turned out to be 20.4% in test [7]; 14.6% in test [8]; 53.6% in [9]; 4.04% in test [10]; 28.4% in test [11]; 1.55% in test [12]. Moreover, the inhibition is 3.22% in test [13]; 3.39% in test [14]; 10% in [15]; -1.48% in test [16]; -1.72% in [17]; 2.35% in test [18]. Also, the inhibition turned out to be 12.7% in test [19] and 0.81% in [20].

Consider `O=C1Nc2ccc(I)cc2C1=Cc1cc(Br)c(O)c(Br)c1`, for which the inhibition in test [1] was 1.44%; in test [2], 1.44%; in test [3] it was 2.67%; in test [4] it was 2.54%; in test [5], 3%; in [6] it was -0.81%. The inhibition is -3.69% in [7]; 5.81% in [8]; 9.7% in [9]; 5.45% in test [10]; 18.4% in [11]; 2.74% in test [12]. The inhibition in test [13] is 2.13%; in [14], -0.52%; in [15] it was 4.39%; in test [16], -4.29%; in test [17], -1.08%; in [18] it was 3.11%. Further, the inhibition is 3.54% in test [19] and 4.82% in test [20].
